Measured values: PubChem BioAssay (Tox21)
Results filed as inconclusive are left out. Active and inactive are the calls of the source. Unless noted, the call rests on the fitted dose curve; in most records, active means well fitted curve in the direction sought with a large enough effect in the repeat runs; inconclusive means weak or mixed curves; inactive means no such curve, though single readings can be large; an effect the other way counts as inactive or inconclusive.

Key:
[1] = qHTS assay to identify small molecule agonists of the peroxisome proliferator-activated receptor delta (PPARd) signaling pathway - cell viability counter screen (AID 743211); further: on the % scale 0 is the no-effect control and ±100 the full control effect; nearly all actives have a fitted effect of over 55% in size
In short: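 Multiplexed format: after the 2 h room-temperature LiveBLAzer B/G FRET step, CellTiter-Glo was added to the same wells. Luminescence after 30 min gave cell viability; compound exposure was 17 h at 37C.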

[2] = target: Peroxisome proliferator-activated receptor delta (Homo sapiens) (UniProt Q03181); assay: qHTS assay to identify small molecule agonists of the peroxisome proliferator-activated receptor delta (PPARd) signaling pathway (AID 743212; calls by dose curve; further: on the % scale 0 is the no-effect control and ±100 the full control effect)
Chain of Peroxisome proliferator-activated receptor delta (Homo sapiens) (Q03181 whole entry, looked up): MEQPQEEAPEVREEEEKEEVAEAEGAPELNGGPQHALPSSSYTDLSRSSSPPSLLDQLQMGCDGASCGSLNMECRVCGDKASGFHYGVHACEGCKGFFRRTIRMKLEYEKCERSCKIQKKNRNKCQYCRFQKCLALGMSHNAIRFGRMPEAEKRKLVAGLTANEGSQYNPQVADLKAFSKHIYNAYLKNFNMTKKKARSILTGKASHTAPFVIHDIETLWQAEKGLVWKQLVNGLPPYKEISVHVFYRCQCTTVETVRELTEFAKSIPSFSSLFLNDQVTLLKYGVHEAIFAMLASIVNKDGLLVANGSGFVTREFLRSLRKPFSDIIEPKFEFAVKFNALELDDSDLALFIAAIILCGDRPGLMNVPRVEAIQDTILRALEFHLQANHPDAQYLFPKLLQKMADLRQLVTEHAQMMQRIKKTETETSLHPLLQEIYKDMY
In short: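 Beta-lactamase reporter readout: a ratiometric FRET signal from the LiveBLAzer substrate after 2 h at room temperature. Compound exposure at 37 °C in PPARδ-bla HEK293H cells driven by an upstream activator sequence.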

[3] = qHTS assay to identify small molecule antagonists of the peroxisome proliferator-activated receptor delta (PPARd) signaling pathway - cell viability counter screen (AID 743213); further: on the % scale 0 is the no-effect control and ±100 the full control effect; nearly all actives have a fitted effect of over 50% in size
In short: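 HEK293H cells with the PPARd UAS-bla reporter, co-treated 17 h at 37 C with compounds and L165041 (300 nM final), were lysed with CellTiter-Glo. Luminescence indicated viable cell content.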

[4] = target: Peroxisome proliferator-activated receptor delta (Homo sapiens) (UniProt Q03181); assay: qHTS assay to identify small molecule antagonists of the peroxisome proliferator-activated receptor delta (PPARd) signaling pathway (AID 743215; active means well fitted inhibition curve with a large enough effect in the signal ratio in the repeat runs, not every such curve was filed as active; the % refers to the signal ratio;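 further: cells stimulated with agonist L165041 at 300 nM final during compound exposure; series mostly up to about 62 µM; on the % scale 0 is the no-effect control and ±100 the full control effect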)
In short: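 Cells: HEK293H with a UAS-driven beta-lactamase reporter responsive to PPARd. Compounds were co-added with L165041 (300 nM, final) and incubated 17 h at 37 C before a 2 h room-temperature FRET substrate step and fluorescence reading.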

[5] = qHTS assay to identify small molecule agonists of the farnesoid-X-receptor (FXR) signaling pathway - cell viability counter screen (AID 743218); further: on the % scale 0 is the no-effect control and ±100 the full control effect; nearly all actives have a fitted effect of over 45% in size
In short: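 Cells were seeded, left 5 h at 37 C and 5% CO2, then dosed with compound in DMSO for 16 h. After the beta-lactamase FRET read, CellTiter-Glo was added and luminescence measured 30 min later.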

[6] = qHTS assay to identify small molecule antagonists of the farnesoid-X-receptor (FXR) signaling pathway - cell viability counter screen (AID 743221; active means well fitted cell-killing curve with a large enough effect in the repeat runs, not every such curve was filed as active; further: on the % scale 0 is the no-effect control and ±100 the full control effect; nearly all actives have a fitted effect of over 50% in size)
In short: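 CellTiter-Glo, 30 min RT, luminescence; same wells as the LiveBLAzer FRET read. Cells: FXR-UAS-bla HEK 293T. Treatment: compound with chenodeoxycholic acid 50 uM final, 16 h at 37 C.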

[7] = target: Vitamin D3 receptor (Homo sapiens) (UniProt P11473); assay: qHTS assay to identify small molecule agonists of the vitamin D receptor (VDR) signaling pathway (AID 743222; calls by dose curve; further: on the % scale 0 is the no-effect control and ±100 the full control effect)
Chain of Vitamin D3 receptor (Homo sapiens) (P11473 whole entry, looked up): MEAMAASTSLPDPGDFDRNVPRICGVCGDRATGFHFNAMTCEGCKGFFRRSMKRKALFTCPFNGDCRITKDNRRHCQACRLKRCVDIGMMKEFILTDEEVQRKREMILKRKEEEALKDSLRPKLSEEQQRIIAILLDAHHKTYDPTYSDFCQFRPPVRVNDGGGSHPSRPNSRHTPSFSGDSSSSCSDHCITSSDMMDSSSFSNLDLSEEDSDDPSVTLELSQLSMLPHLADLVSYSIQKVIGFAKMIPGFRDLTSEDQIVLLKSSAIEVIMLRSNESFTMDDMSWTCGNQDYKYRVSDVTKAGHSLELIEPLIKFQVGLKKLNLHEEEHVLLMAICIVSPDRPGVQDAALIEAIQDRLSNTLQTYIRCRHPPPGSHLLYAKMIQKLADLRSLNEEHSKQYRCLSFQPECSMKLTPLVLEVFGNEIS
In short: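 Cells carrying a VDR-driven beta-lactamase reporter are seeded at 2,000 per well and rested 4 h. Compounds in DMSO are added for 16 h at 37C, and FRET substrate fluorescence is measured after 2 h at room temperature.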

[8] = target: Vitamin D3 receptor (Homo sapiens) (UniProt P11473); assay: qHTS assay to identify small molecule antagonists of the vitamin D receptor (VDR) signaling pathway (AID 743223; active means well fitted inhibition curve with a large enough effect in the signal ratio in the repeat runs, not every such curve was filed as active; the % refers to the signal ratio; further: on the % scale 0 is the no-effect control and ±100 the full control effect)
In short: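 After VDR-bla cells are plated and left 4 h at 37C, DMSO-dissolved compounds and 3 nM (final) calcitriol agonist are added. Incubation continues 16 h at 37C; FRET beta-lactamase substrate then develops 2 h at room temperature.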

[9] = qHTS assay to identify small molecule agonists of the vitamin D receptor (VDR) signaling pathway - cell viability counter screen (AID 743224); further: series mostly up to about 63 µM; on the % scale 0 is the no-effect control and ±100 the full control effect; nearly all actives have a fitted effect of over 50% in size
In short: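 Cells: VDR-bla, 2,000/well, settled 4 h. Treatment: compounds in DMSO, 16 h, 37C/5% CO2. Readout: CellTiter-Glo luminescence after 30 min RT.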

[10] = qHTS assay to identify small molecule antagonists of the vitamin D receptor (VDR) signaling pathway - cell viability counter screen (AID 743225); further: on the % scale 0 is the no-effect control and ±100 the full control effect; nearly all actives have a fitted effect of over 50% in size
In short: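 Cytotoxicity toward the VDR-bla HEK 293T line was scored by ATP-based CellTiter-Glo luminescence, read in the wells already used for the beta-lactamase readout after 16 h compound treatment under 3 nM 1-alpha,25-dihydroxyvitamin D3 stimulation.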

[11] = qHTS assay to identify small molecule agonists of the NFkB signaling pathway (AID 1159509; active means well fitted curve in the direction sought with a large enough effect in the signal ratio in the repeat runs, not every such curve was filed as active; the % refers to the signal ratio)
In short: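 Pathway activation was measured in ME-180 cells stably expressing beta-lactamase under NF-kB response element control. Substrate cleavage was read as the 460/530 nm emission shift after 5 hr compound incubation.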

[12] = qHTS assay to identify small molecule agonists of the endoplasmic reticulum stress response signaling pathway (AID 1159516; active means well fitted activation curve with a large enough effect in the signal ratio in the repeat runs, not every such curve was filed as active; the % refers to the signal ratio; further: on the % scale 0 is the no-effect control and ±100 the full control effect)
In short: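 Cells are seeded at 1,500 per well and incubated overnight. Compounds in DMSO are added for 5 hr at 37 C, then beta-lactamase FRET substrate for 2 hr at room temperature, and fluorescence at 460 and 530 nm is measured.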

[13] = qHTS assay to identify small molecule agonists of the endoplasmic reticulum stress response signaling pathway - cell viability counter screen (AID 1159517; calls by dose curve)
In short: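 ESRE-bla HeLa cells (1,500/well) were plated overnight at 37 C and exposed to compounds for 5 hr. After the 2 hr beta-lactamase substrate read, CellTiter-Glo went into the same wells, and luminescence was read after 30 min at room temperature.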

[14] = qHTS assay to identify small molecule antagonists of the retinoid-related orphan receptor gamma (ROR-gamma) signaling pathway - cell viability counter screen (AID 1159520)
In short: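 Cytotoxicity was read from cellular ATP (CellTiter-Glo luminescence) after 16 hr at 37 C with 1 uM doxycycline induction. The inducer was added 2 hr after compound transfer to Tet-on ROR gamma CHO cells.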

[15] = target: Nuclear receptor ROR-gamma (Homo sapiens) (UniProt P51449); assay: qHTS assay to identify small molecule antagonists of the retinoid-related orphan receptor gamma (ROR-gamma) signaling pathway (AID 1159521)
In short: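 Readout: ONE-Glo luciferase luminescence, 30 min at room temperature. System: Tet-on RORγ CHO, RORE-LUC. Sequence: compound 2 h, doxycycline 1 uM final, 16 h at 37 C.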

[16] = qHTS assay to identify small molecule agonists of the AP-1 signaling pathway (AID 1159526; calls by dose curve; further: on the % scale 0 is the no-effect control and ±100 the full control effect)
[17] = target: Bile acid receptor (Homo sapiens) (UniProt Q96RI1); assay: qHTS assay to identify small molecule antagonists of the farnesoid-X-receptor (FXR) signaling pathway (AID 743217; active means well fitted inhibition curve with a large enough effect in the signal ratio in the repeat runs, not every such curve was filed as active; the % refers to the signal ratio; further: on the % scale 0 is the no-effect control and ±100 the full control effect)
Chain of Bile acid receptor (Homo sapiens) (Q96RI1 whole entry, looked up): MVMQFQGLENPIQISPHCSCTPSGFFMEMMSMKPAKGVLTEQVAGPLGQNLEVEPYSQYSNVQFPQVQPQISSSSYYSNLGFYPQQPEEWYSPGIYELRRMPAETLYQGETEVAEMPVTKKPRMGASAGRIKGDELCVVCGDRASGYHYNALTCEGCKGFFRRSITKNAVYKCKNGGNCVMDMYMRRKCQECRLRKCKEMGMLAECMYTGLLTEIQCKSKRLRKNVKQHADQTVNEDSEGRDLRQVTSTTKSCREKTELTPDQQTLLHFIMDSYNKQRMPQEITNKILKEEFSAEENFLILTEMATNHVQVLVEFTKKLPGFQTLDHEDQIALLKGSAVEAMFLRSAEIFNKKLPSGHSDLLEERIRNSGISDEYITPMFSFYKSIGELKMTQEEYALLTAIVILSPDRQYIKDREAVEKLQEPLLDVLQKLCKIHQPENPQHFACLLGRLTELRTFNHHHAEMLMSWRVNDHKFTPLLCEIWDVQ
In short: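 Cells carrying a UAS-driven beta-lactamase reporter (GeneBLAzer FXR-UAS-bla HEK 293T) were plated and rested 5 h at 37 °C. Compounds in DMSO were added alongside chenodeoxycholic acid agonist at 50 uM final and left 16 h at 37 °C before FRET substrate readout.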

[18] = target: Bile acid receptor (Homo sapiens) (UniProt Q96RI1); assay: qHTS assay to identify small molecule agonists of the farnesoid-X-receptor (FXR) signaling pathway (AID 743220; active means well fitted activation curve with a large enough effect in the signal ratio in the repeat runs, not every such curve was filed as active; the % refers to the signal ratio; further: on the % scale 0 is the no-effect control and ±100 the full control effect)
In short: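 FXR-UAS-bla HEK 293T cells carrying a UAS-driven beta-lactamase reporter were plated for 5 h at 37C/5% CO2, then exposed to DMSO-dissolved Tox21 10K compounds for 16 h at 37C. A LiveBLAzer B/G FRET substrate was loaded for 2 h at room temperature before fluorescence reading.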

[19] = qHTS assay to identify small molecule agonists of the NFkB signaling pathway - cell viability counter screen (AID 1159515; calls by dose curve; further: series mostly up to about 61 µM; on the % scale 0 is the no-effect control and ±100 the full control effect; nearly all actives have a fitted effect of over 55% in size)
In short: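 Cells are seeded (2,000 NFkB-bla ME-180 per well), rested overnight, and dosed with DMSO-dissolved compounds for 5 hr at 37 C. Viability is then read by CellTiter-Glo luminescence after 30 min at room temperature.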

[20] = qHTS assay to identify small molecule agonists of the AP-1 signaling pathway - cell viability counter screen (AID 1159525; calls by dose curve; further: nearly all actives have a fitted effect of over 55% in size)
In short: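 Intracellular ATP by Cell Titer Glo luminescence (30 min, RT) in the same ME-180 AP-1-bla wells after the 5 h compound exposure at 37 °C. Normalised to tetra n-octyl ammonium bromide and DMSO controls.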

CCOc1ccc(NC(C)=O)cc1N
inactive: Potency [1] | Potency [2] | Potency [3] | outcome [4] | Potency [5] | Potency [6] | outcome [7] | outcome [8] | outcome [9] | outcome [10] | outcome [11] | outcome [12] | outcome [13] | Potency [14] | Potency [15] | Potency [16]

CCCCCCCCCCCCCCCCCCCl
inactive: activity change, negative = cytotoxicity [1] 0.407% [at 5.95 µM] | activation [2] 0.183% [at 5.95 µM] | viability change, negative = cytotoxic [3] -29.3% [at 6.26 µM] | ratio activity, negative = inhibition [4] -12.3% [at 6.26 µM] | activity change, negative = inhibition [17] -9.56% [at 5.95 µM] | activation [18] 0.479% [at 5.95 µM] | activity change, negative = cytotoxicity [6] 0.201% [at 5.95 µM] | activation [7] 1.2% [at 6.01 µM] | activity change, negative = inhibition [8] 1.88% [at 6.95 µM] | activity change, negative = cytotoxicity [9] 6.04% [at 5.95 µM] | viability change, negative = cytotoxic [10] -10.5% [at 6.95 µM] | activity, negative = cytotoxic [19] -1.14% [at 6.95 µM] | activation [12] -3.96% [at 6.95 µM] | activity change, negative = cytotoxicity [13] 2.96% [at 6.95 µM] | activity, negative = cytotoxicity [14] -1.61% [at 8.39 µM] | activity change, negative = inhibition [15] 0.775% [at 8.39 µM] | viability change, negative = cytotoxic [20] 1.66% [at 6.97 µM] | activation [16] -4.53% [at 6.97 µM]

[O-][n+]1ccc(Cl)cc1
inactive: Potency [1] | Potency [2] | Potency [3] | outcome [4] | outcome [17] | Potency [5] | outcome [18] | outcome [7] | outcome [8] | outcome [9] | outcome [10] | outcome [11] | outcome [12] | outcome [13] | Potency [14] | Potency [15] | outcome [20] | Potency [16]

CC(C)(C)NCC(O)COc1ccc(NC(=O)NC2CCCCC2)cc1 (configuration not stated)
inactive: Potency [1] | Potency [2] | Potency [3] | outcome [4] | outcome [17] | Potency [5] | Potency [6] | outcome [7] | outcome [8] | outcome [9] | outcome [10] | outcome [11] | outcome [12] | outcome [13] | Potency [14] | Potency [15] | Potency [16]

COc1ccc(C(=O)c2ccc(C)cc2)c(O)c1
inactive: Potency [1] | Potency [2] | outcome [4] | Potency [6] | outcome [8] | outcome [9] | outcome [10] | outcome [11] | outcome [12] | outcome [13] | Potency [14] | Potency [15] | outcome [20] | Potency [16]

CCCCCCC/C=C/C=O
inactive: Potency [3] | Potency [5] | Potency [6] | outcome [7] | outcome [8] | outcome [9] | outcome [10] | outcome [11] | outcome [12] | outcome [13] | Potency [14] | Potency [15] | outcome [20] | Potency [16]

CC(C)Cc1nccs1
inactive: Potency [1] | Potency [2] | Potency [3] | outcome [4] | outcome [17] | Potency [5] | outcome [18] | Potency [6] | outcome [7] | outcome [8] | outcome [9] | outcome [10] | outcome [11] | outcome [12] | outcome [13] | Potency [14] | Potency [15] | outcome [20] | Potency [16]

Cc1ccccc1CCO
inactive: Potency [1] | Potency [2] | Potency [3] | outcome [4] | outcome [17] | outcome [7] | outcome [8] | outcome [9] | outcome [10] | outcome [19] | outcome [12] | outcome [13] | Potency [14] | Potency [15] | outcome [20] | Potency [16]
